Screens: PubChem, NMMLSC
MEP2 TOR yeast = modulators of MEP2-GFP levels in yeast, primary screen, S. cerevisiae, multiplex flow cytometry, MLPCN library; S. cerevisiae MEP2-GFP strain, 3 h; 100% = DMSO control level; GFP response vs DMSO, % at 10 µM; 330,000 compounds, 0.51% hits; AID 2016, 2009;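 active = GFP response versus DMSO above a set limit, roughly screen mean plus 3 SD, cut at about 180% in these data; inconclusive = fewer than 70 cells counted for a yeast strain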;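 also: median GFP fluorescence of the barcode-gated MEP2-GFP cells per well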
LAP4 TOR yeast = modulators of LAP4-GFP expression in yeast, primary screen, S. cerevisiae, multiplex flow cytometry, MLPCN library; 3 h; median GFP as percent of DMSO wells; GFP response vs DMSO, % at 10 µM; 320,000 compounds, 0.34% hits;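 active = GFP response vs DMSO above a set limit, about the screen mean plus 3 SD, cut at about 150% in these data; inconclusive = under 70 cell events counted for the yeast strain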
VLA-4 inh = inhibition in human VLA-4 binding assay, primary screen, VLA-4 allosteric modulator project, MLPCN library, flow cytometry, VLA-4 expressing cells. ligand binding flow cytometry. inhibition, % (about 7 µM as worked out from the volumes in the protocol). Integrin alpha-4 (Homo sapiens), P13612. 330,000 compounds, 0.2% hits; in the data active = inhibition above about 50%
Target sequence (P13612 whole entry, looked up): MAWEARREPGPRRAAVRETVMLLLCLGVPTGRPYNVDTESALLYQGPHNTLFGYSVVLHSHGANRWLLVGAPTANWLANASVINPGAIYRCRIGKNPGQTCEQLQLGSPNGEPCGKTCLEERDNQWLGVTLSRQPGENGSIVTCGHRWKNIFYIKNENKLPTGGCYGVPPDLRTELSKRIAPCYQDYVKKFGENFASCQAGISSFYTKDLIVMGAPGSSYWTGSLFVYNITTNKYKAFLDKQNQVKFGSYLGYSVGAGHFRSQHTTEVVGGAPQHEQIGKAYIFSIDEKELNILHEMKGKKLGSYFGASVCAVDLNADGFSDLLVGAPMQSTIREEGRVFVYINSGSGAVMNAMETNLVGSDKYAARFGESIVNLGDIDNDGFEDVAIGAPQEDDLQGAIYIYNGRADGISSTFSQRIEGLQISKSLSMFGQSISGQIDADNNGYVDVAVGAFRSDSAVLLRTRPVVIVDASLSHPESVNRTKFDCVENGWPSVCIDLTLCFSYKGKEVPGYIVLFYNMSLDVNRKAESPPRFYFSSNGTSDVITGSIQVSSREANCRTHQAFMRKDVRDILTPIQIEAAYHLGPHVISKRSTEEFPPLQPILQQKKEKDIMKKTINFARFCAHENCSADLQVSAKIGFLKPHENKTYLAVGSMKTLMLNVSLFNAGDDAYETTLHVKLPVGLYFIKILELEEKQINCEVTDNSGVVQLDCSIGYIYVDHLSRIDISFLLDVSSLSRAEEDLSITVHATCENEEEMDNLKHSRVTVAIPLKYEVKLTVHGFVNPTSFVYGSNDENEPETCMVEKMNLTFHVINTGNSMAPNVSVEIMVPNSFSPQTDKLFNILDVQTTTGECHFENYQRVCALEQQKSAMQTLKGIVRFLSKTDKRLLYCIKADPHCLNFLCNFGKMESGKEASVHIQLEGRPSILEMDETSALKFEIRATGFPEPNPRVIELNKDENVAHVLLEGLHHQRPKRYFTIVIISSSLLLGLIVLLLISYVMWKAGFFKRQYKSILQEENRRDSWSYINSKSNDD
AGP1-GFP MLPCN = modulators of AGP1-GFP expression in yeast TOR pathway, primary screen, cell-based, multiplex flow cytometry, S. cerevisiae, MLPCN library. GFP response vs DMSO, % at 10 µM. 3 h; GFP as percent of DMSO wells. AID 2066, 2009. 320,000 compounds, 0.02% hits;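 active = GFP response relative to DMSO above a set limit, near screen average plus 3 SD, cut at about 150% in these data; inconclusive = fewer than 70 cells counted for the yeast strain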;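 also: median GFP channel fluorescence of the gated AGP1 strain per well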
CIT2 TOR yeast = modulators of CIT2-GFP expression in yeast, primary screen, S. cerevisiae, GFP fusion, multiplex flow cytometry, MLPCN library; S. cerevisiae CIT2-GFP strain, 3 h; 100 means same as DMSO wells; GFP response vs DMSO, % at 10 µM; 320,000 compounds, 0.065% hits;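 active = GFP response relative to DMSO above a set limit, near the screen mean plus 3 SD, cut at about 150% in these data; inconclusive = Fewer than 70 cells measured for a yeast strain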;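 also: ratio of well median GFP fluorescence to mean of DMSO wells on the plate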
RPL19A TOR yeast = RPL19A-GFP expression modulators in yeast, primary screen, cell-based, S. cerevisiae, multiplex flow cytometry, MLPCN | percent response vs DMSO, % at 10 µM | 330,000 compounds, 0.3% hits | S. cerevisiae RPL19A-GFP strain, 3 h; stronger effect = lower value | AID 2025, 2009;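 active = percent response vs DMSO below 50%; inconclusive = fewer than 70 events counted for the yeast strain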;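 also: median channel GFP fluorescence of the barcoded RPL19A-GFP strain; lower means less RPL19A-GFP as with rapamycin TOR inhibition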
Large screens that a line does not name were inactive; [ ] = another dose, or the depositor's remark. Only some compounds are listed: those with a hit (about 1.1% of all), similar ones and a draw of the others.

COc1ccc(Cl)cc1NC(=O)CCn1c(=O)oc2ccccc21	none
O=C1N(Cc2ccccc2)CCCC12CCCN(Cc1ccccc1)C2=O	MEP2 TOR yeast 273.4[may fluoresce violet], AGP1-GFP MLPCN inconclusive, CIT2 TOR yeast inconclusive, RPL19A TOR yeast 34.1[may fluoresce violet]
CC(C)CN(CC(C)C)C(=O)c1cc(S(=O)(=O)N2CCCCC2)c[nH]1	none
COc1ccc(CNS(=O)(=O)c2ccc3c(c2)C(C)(C)C(=O)N3C)cc1	MEP2 TOR yeast 823.3[may fluoresce violet], CIT2 TOR yeast inconclusive
CC1C2(C)OCC(C#N)(C(=N)O2)C1(C#N)C#N (stereo not drawn)	MEP2 TOR yeast 244.5[may fluoresce violet], AGP1-GFP MLPCN inconclusive, CIT2 TOR yeast inconclusive
COc1ccc(C2CC(c3cccs3)=NN2c2ccc(C=O)cc2)cc1 (stereo not drawn)	AGP1-GFP MLPCN inconclusive, CIT2 TOR yeast inconclusive, RPL19A TOR yeast 22.6[may fluoresce violet]
Cc1nc2ccccc2c(=O)n1/N=C/c1ccc([N+](=O)[O-])o1	LAP4 TOR yeast 166
O=C(OCc1cnc(Cl)s1)c1ccccc1Cl	none
O=C(NC(c1ccccc1)C(Cl)Cl)c1ccccc1 (stereo not drawn)	AGP1-GFP MLPCN 151
COc1cc(OC)cc(C(=O)NC(=S)NCc2ccco2)c1	none
Cc1ccc(S(=O)(=O)c2c(N)n(CCCN(C)C)c3nc4ccccc4nc23)cc1	none
O=C(NCc1cccnc1)c1cnc2n(c1=O)CCS2	MEP2 TOR yeast 250, LAP4 TOR yeast 188, CIT2 TOR yeast 164
COc1ccc(CN(C)C(=O)c2cc(S(=O)(=O)N3CCOCC3)ccc2N2CCCC2)cc1	none
COc1ccc2cc(C(=O)NCc3ccco3)c(=O)oc2c1	none
O=[N+]([O-])c1ccc(N(CC(O)CN2CCCCC2)S(=O)(=O)c2ccccc2)cc1 (stereo not drawn)	MEP2 TOR yeast 521[may fluoresce violet], CIT2 TOR yeast inconclusive
CCOC(=O)N1CCC(NS(=O)(=O)c2ccc3c(c2)oc(=O)n3C)CC1	MEP2 TOR yeast 226[may fluoresce violet], CIT2 TOR yeast inconclusive
Cc1ccc(-n2ncc3c(=O)n(CC#N)cnc32)cc1C	MEP2 TOR yeast 235.2[may fluoresce violet], AGP1-GFP MLPCN inconclusive, CIT2 TOR yeast inconclusive
Cc1cc(/C=N\NC(=O)COc2cccc3cccnc23)c(C)n1-c1ccc(Br)cc1	none
CC(=O)Oc1ccc(N2C(=O)C3C(C2=O)C2(C)C=CC3(C)O2)cc1 (stereo not drawn)	LAP4 TOR yeast 262.1 (no result: CIT2 TOR yeast)
CC(=O)Oc1ccc(N(C(C)=O)S(=O)(=O)c2ccc3ccccc3c2)cc1	none
CCOC(=O)[C@@H]1[C@H]2COc3ccccc3[C@H]2N2C(=O)N(c3ccc(Cl)cc3)C(=O)[C@]12C	none
COc1ccc(-c2cn[nH]c2-c2ccc(OC)cc2O)cc1	none
O=C(Nc1cccnc1)c1ccc(F)c(S(=O)(=O)N2CCOCC2)c1	MEP2 TOR yeast inconclusive, LAP4 TOR yeast inconclusive, AGP1-GFP MLPCN inconclusive, CIT2 TOR yeast inconclusive, RPL19A TOR yeast 28[may fluoresce violet]
CC(=O)Nc1ccc(C2CC(c3ccc(Cl)cc3)=NN2c2ccccc2)cc1 (stereo not drawn)	MEP2 TOR yeast 180.6[may fluoresce violet], CIT2 TOR yeast inconclusive
COc1cc(C(=O)N=c2sccn2C)c([N+](=O)[O-])cc1OC	none
Cc1ccc(C(=O)NCCS(=O)(=O)N2CCN(c3ccccc3F)CC2)cc1[N+](=O)[O-]	none
O=C(OCn1ncc(Cl)c(Cl)c1=O)c1cccc(C(F)(F)F)c1	none
Cc1cccc(C)c1NC(=O)CN(C1CCCCC1)S(C)(=O)=O	none
Cc1ccc(NC(=O)COc2cccc(-n3cnnn3)c2)cc1S(=O)(=O)N1CCOCC1	none
COc1ccc(C2=NN(c3ccc(C=O)cc3)C(c3ccccc3)C2)cc1 (stereo not drawn)	none
COc1cc(CNCCNC(=O)c2cccs2)cc(OC)c1OC	none
COc1ccccc1NC(=O)C1C2CCCCC21 (stereo not drawn)	MEP2 TOR yeast 293[may fluoresce violet], AGP1-GFP MLPCN inconclusive, CIT2 TOR yeast inconclusive, RPL19A TOR yeast 13[may fluoresce violet]
CC1CCCCC12NC(=O)N(CC(=O)OCC(=O)NC(=O)c1ccccc1)C2=O (stereo not drawn)	none
COc1ccc(C)cc1NC(=O)CN1C(=O)COc2ccc(S(=O)(=O)N3CCCCC3)cc21	none
O=C(CSc1ccc(-c2ccccn2)nn1)N1CCCCC1	LAP4 TOR yeast 217
Cc1ccc(S(=O)(=O)N2[C@@H](c3ccc(Cl)c(Cl)c3)C(C(=O)O)=C[C@H]2CC2CCCC2)cc1	none
CC(=O)Oc1ccc(-n2c(=O)c3ccccc3c3ccccc3c2=O)cc1	none
Cc1ccc(NS(=O)(=O)c2c(C(=O)N3CCCC3)c(C)n(C)c2C)cc1	none
O/N=C/c1ccc(-c2ccccc2OC(F)(F)F)o1	MEP2 TOR yeast 457.3[may fluoresce violet], AGP1-GFP MLPCN inconclusive, CIT2 TOR yeast inconclusive, RPL19A TOR yeast 30.6[may fluoresce violet]
CC(=O)OC1C(OC(C)=O)N(C(C)=O)C(=O)N1C(C)=O (stereo not drawn)	MEP2 TOR yeast 200[may fluoresce violet], AGP1-GFP MLPCN inconclusive, CIT2 TOR yeast inconclusive, RPL19A TOR yeast 19[may fluoresce violet]
COc1ccccc1N(CC(=O)NCCSCc1ccccc1)S(=O)(=O)c1ccc(C)cc1	MEP2 TOR yeast 212[may fluoresce violet], AGP1-GFP MLPCN inconclusive, CIT2 TOR yeast inconclusive
O=C1C2=C(Nc3ccccc3SC2c2ccco2)c2ccccc21 (stereo not drawn)	MEP2 TOR yeast 206[may fluoresce violet], CIT2 TOR yeast inconclusive
CC1CCCCC1NC(=O)CCN1C(=O)C2C3C=CC(C3)C2C1=O (stereo not drawn)	none
CC(C)NC(=O)Cn1nnc(-c2cccc(NC(=O)c3ccccc3F)c2)n1	MEP2 TOR yeast 600.0[may fluoresce violet], CIT2 TOR yeast inconclusive, RPL19A TOR yeast 44.9[may fluoresce violet]
CC(=O)COc1cc(C)cc2oc(=O)cc(-c3ccccc3)c12	none
CNc1sc(C(=O)c2ccccc2F)c(N)c1-c1nc2ccccc2s1	LAP4 TOR yeast 191[may fluoresce violet], CIT2 TOR yeast inconclusive
COc1ccc(NC(=O)Nc2ccccc2C(N)=O)cc1	none
CCc1ccc(Nc2oc(C)cc(=O)c2C(C)=O)cc1	MEP2 TOR yeast 298.4[may fluoresce violet], CIT2 TOR yeast inconclusive
CN(C)CCCn1c(N)c(C#N)c2nc3ccccc3nc21	MEP2 TOR yeast 485.0[may fluoresce violet], AGP1-GFP MLPCN inconclusive, CIT2 TOR yeast inconclusive, RPL19A TOR yeast 30.6[may fluoresce violet]
COc1ccc(S(=O)(=O)NCC(=O)N(CC(=O)NCc2ccco2)Cc2ccc(F)cc2)cc1	MEP2 TOR yeast 187
COc1ccc(CNC(=O)CN(Cc2ccco2)C(=O)CNS(=O)(=O)c2ccc(F)cc2)cc1	none
CN(C(=O)CSc1nnnn1-c1ccc(O)cc1)C1CCCCC1	none
COc1cccc(OCc2nnc(SCC(=O)OC3CCCCC3)n2C)c1	MEP2 TOR yeast 228[may fluoresce violet], AGP1-GFP MLPCN inconclusive, CIT2 TOR yeast inconclusive
Cc1noc(C)c1CSCC(=O)Nc1ccc(S(C)(=O)=O)cc1	none
CCOC(=O)C1=C(c2ccccc2)NC(=S)NC1c1cc([N+](=O)[O-])ccc1OC (stereo not drawn)	MEP2 TOR yeast 272 (no result: RPL19A TOR yeast)
CCOC(=O)C1=C(COC(=O)CCOc2ccccc2C)NC(=O)NC1C (stereo not drawn)	none
c1ccc(C2CC(c3cccs3)=NN2c2ccccc2)cc1 (stereo not drawn)	MEP2 TOR yeast inconclusive, LAP4 TOR yeast inconclusive, AGP1-GFP MLPCN inconclusive, CIT2 TOR yeast inconclusive, RPL19A TOR yeast 37.5[may fluoresce violet]
